PubChem BioAssay AID624134 (Broad Institute, 2012)
The campaign covered roughly 1,600 compounds. About 1,100 (69%) were called active. So high a share suggests a set chosen from earlier hits. These entries were drawn from the full list. Results with a measured potency or affinity are listed apart. Inconclusive results are not listed.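 How the source made its calls: active means signal drop with fitted half-maximal concentration no higher than twice the top valid tested concentration; inconclusive means flat curve with 30 to 70% signal loss, or poor fit; inactive means the rest, including signal rises and flat curves within 30%.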 Non-standard residues stand in square brackets, D forms with d. Residues, ends and D or L forms follow the SMILES beside them. *: point of attachment. Ac5c = NC1(C(=O)O)CCCC1; Cbz = O=C(OCc1ccccc1)*

experiment: HepG2 cell cytotoxicity, dose response, cytotoxicity control for Shn3 inhibitor project, CellTiter-Glo, cherry-picked (AID 624134); conditions: HepG2 viability, CellTiter-Glo ATP luminescence, 48 h; series mostly up to 35 µM; activity change, negative = cytotoxicity: at the top concentration;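 further: 0% = median of neutral control wells and -100% = median of positive control wells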

| SMILES | activity change, negative = cytotoxicity |
| --- | --- |
| CCCCNc1cccc2c1S(=O)(=O)N(CCCC)CC(COCc1ccccc1)O2 (centres undefined) | -6.62% (inactive) |
| C=CCn1c(C)cc(C(=O)CN2C(=O)c3ccccc3S2(=O)=O)c1C | -11.7% (inactive) |
| CC(NNC(=S)N1CCN(c2ccccn2)CC1)c1nccc2ccccc12 (centres undefined) | -14.5% (inactive) |
| CCOC(=O)C1=C(C)N(CCCC(=O)O)C(=O)NC1c1ccc2ccccc2c1 (centres undefined) | -2.41% (inactive) |
| CC(=O)N1c2ccc(S(=O)(=O)N3CCC(C(=O)N4CCN(c5ccccc5F)CC4)CC3)cc2CC1C (centres undefined) | 4.49% (inactive) |
| CC1Cc2cc(S(=O)(=O)N3CCC(C(=O)N4CCN(c5ccccc5F)CC4)CC3)ccc2N1C(=O)C1CC1 (centres undefined) | -1.82% (inactive) |
| CC(=O)Oc1ccc(OC(C)=O)c(SCCCCCCl)c1 | -11.1% (inactive) |
| CN1/C(=C\C(=O)CN2C(=O)NC3(CCCCCC3)C2=O)C(C)(C)c2ccccc21 | -23% (inactive) |
| Cc1ccc(N2C(=O)c3cccc4c([N+](=O)[O-])ccc(c34)C2=O)c2cccnc12 | -22% (inactive) |
| O=C(N[C@@H]1C/C=C\C[C@H](CC(=O)N(CCO)Cc2ccccc2)C(=O)NC[C@@H](c2ccccc2)OC1=O)OCC1c2ccccc2-c2ccccc21 | -27% (inactive) |
| CN(CC(=O)Nc1cc(S(=O)(=O)N2CCCC2)ccc1Cl)Cc1ccc2c(c1)OCO2 | -8.05% (inactive) |
| Cc1ccc(NC(=O)NCCCN2CCOCC2)cc1 | 4.85% (inactive) |
| CC12CC(O)C3c4ccc(O)cc4CCC3C1CCC2=O (centres undefined) | -11.4% (inactive) |
| CCCCCOC(=O)c1[nH]c2c(c1C)C(=O)CC(c1ccco1)C2 (centres undefined) | -17.9% (inactive) |
| CCOC(=O)CNC(=O)C1(NC(=O)CNC(=O)OCc2ccccc2)CCCC1 (Cbz-Gly-[Ac5c]-Gly-OEt) | 1.52% (inactive) |
| CCC(C)[C@H]1CNC(=S)N1CCc1cc(C(F)(F)F)cc(C(F)(F)F)c1 (some centres undefined) | -12.5% (inactive) |
| CC(C)N=C(N)N=C(N)Nc1ccc(Cl)cc1 | -14.4% (inactive) |
| Cc1cc(C)cc(C(=O)NCC(=O)OCC(=O)NCC(F)(F)F)c1 | -10.9% (inactive) |
| CSC1SCC2C(=O)N(C)C(C(C)C)C(=O)OCC(NC(=O)c3cnc4ccccc4n3)C(=O)NC(C)C(=O)N(C)C1C(=O)N(C)C(C(C)C)C(=O)OCC(NC(=O)c1cnc3ccccc3n1)C(=O)NC(C)C(=O)N2C (centres undefined) | -23.9% (inactive) |
| O=C1ON=C(c2ccccc2)/C1=C/c1ccc(-c2ccccc2[N+](=O)[O-])o1 | -7.62% (inactive) |
| Cc1cc(C(=O)COC(=O)c2ccccc2O)c(C)n1Cc1cccs1 | 0.392% (inactive) |
| CC(Oc1ccc(F)cc1)C(=O)N(CCC1=CCCCC1)c1c(N)n(Cc2ccccc2)c(=O)[nH]c1=O (centres undefined) | -32.6% (inactive) |
| COc1ccc2c(CC(=O)OCC(=O)N(C)c3c(N)n(Cc4ccccc4)c(=O)[nH]c3=O)coc2c1 | 0.984% (inactive) |
| Cn1cccc1Cc1nnc(SCC(=O)NCCc2ccccc2)n1-c1ccc(F)cc1 | -2.41% (inactive) |
